Measured values as given in PubChem BioAssay AID1851 (National Center for Advancing Translational Sciences (NCATS), 2009).
Values joined by “and” are separate entries in the source; they are usually repeats but may differ in a detail not shown here. Equal values may be shown once. Among all 16,000 compounds or so, about 4,000 (25%) were called active. Another 26% or so got no clear call; they are omitted. The call rests on the fitted dose curve; in most records, active means well fitted curve in the direction sought with a large enough effect; inconclusive means small, poorly fitted or top-dose-only effect, or effect the other way; inactive means no such curve, though single readings can be large or run the other way. These entries were drawn from the full list. Where a structure was tested more than once in an assay, its records may differ in their call.

These compounds were tested against Cytochrome P450 2C9 (Homo sapiens) (UniProt P11712) (assay: Cytochrome panel assay with activity outcomes). Details: recombinant CYP, pro-luciferin dealkylation, luminescence, p450-cyp2c9; series mostly up to 57.1 µM.
On the % scale 0 is the no-effect control and ±100 the full control effect.

Chain of Cytochrome P450 2C9 (Homo sapiens) (P11712 whole entry, looked up): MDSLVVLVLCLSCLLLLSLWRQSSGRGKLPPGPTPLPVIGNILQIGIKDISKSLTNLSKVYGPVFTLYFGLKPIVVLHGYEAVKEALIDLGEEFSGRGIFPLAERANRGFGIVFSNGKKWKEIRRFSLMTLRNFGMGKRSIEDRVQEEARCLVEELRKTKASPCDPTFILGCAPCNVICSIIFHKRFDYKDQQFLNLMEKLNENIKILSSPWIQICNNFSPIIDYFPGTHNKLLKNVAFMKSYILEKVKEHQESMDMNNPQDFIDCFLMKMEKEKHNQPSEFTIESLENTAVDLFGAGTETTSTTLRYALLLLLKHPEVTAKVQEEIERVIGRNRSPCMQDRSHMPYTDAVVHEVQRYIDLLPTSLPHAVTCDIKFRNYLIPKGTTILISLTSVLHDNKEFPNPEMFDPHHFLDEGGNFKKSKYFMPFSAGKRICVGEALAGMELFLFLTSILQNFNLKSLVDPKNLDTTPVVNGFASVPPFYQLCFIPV

Structure (SMILES)	activity, negative = inhibition	AC50
CC1=NCC[N@@+]1(CCc1ccccc1)Cc1ccccc1	-1.38% [at 11.4 µM] (inactive)	
COc1ccc(-n2c(=O)c(C)nc3cnc(N4CCNCC4)nc32)cc1		inactive
O=C(O)c1c(Cl)c(Cl)c(Cl)c(Cl)c1C(=O)Nc1ccc2cn[nH]c2c1		0.0794 µM (active)
CN(CCc1ccc(Cl)c(Cl)c1)CCN1CCCCCC1		inactive
COC(=O)[C@@H]1[C@@H]2C[C@H]3c4[nH]c5cc(OC)ccc5c4CCN3C[C@@H]2C[C@H](OC(=O)c2cc(OC)c(OC)c(OC)c2)[C@H]1OC	-7.98% [at 25.6 µM] (inactive)	
COc1ccc(/C=C2\CCCC3C2=NN(C(=O)c2ccco2)C3c2ccc(OC)c(OC)c2)cc1OC (stereo unspecified)		11.2 µM (active)
CCC1(O)c2ccccc2-c2ncccc21 (stereo unspecified)		inactive
CCn1cc(-c2nnnn2-c2ccc(Cl)cc2)c(=O)c2ccccc21		inactive
O=C1[C@H]2O[C@@H]2[C@@H](O)[C@H]2[C@H]1CCn1c(=O)n(Cc3cc4c(cc3Cl)OCO4)c(=O)n12	3.99% [at 11.4 µM] (inactive)	
O=C(CSC1=NCCN1)Nc1ccccc1	2.48% [at 11.4 µM] (inactive)	
CCNC(=S)NNC(=O)c1cc(C)on1		inactive
CN1CCC(N(C)C(=O)CCc2nc3ccccc3c(=O)[nH]2)CC1		inactive
COc1ccc(O[C@H]2C=C[C@@H](c3ccccc3)O[C@H]2COC(=O)CC/C(C)=N\O[C@@H](C)CN2CCCCc3nc(C)c(C)cc32)cc1	-28.1% [at 11.4 µM] (inactive)	
O=C(Nc1c2c(nn1-c1ccc(F)cc1)CS(=O)(=O)C2)C12CC3CC(CC(C3)C1)C2		inactive
CCCC[C@@H]1C[C@H]1C(NC(=O)c1cccs1)c1ccc(C(F)(F)F)cc1 (stereo partly specified)		1.58 µM (active)
c1ccc2[nH]c(NC3=NCCC3)nc2c1		inactive
CSc1nncc(/C(C)=N\Nc2ccccc2)n1		4.47 µM (active)
CN1CCN(c2ncncc2-c2ccc(C(=O)N(C)C)cc2)CC1	16.3% [at 2.29 µM] (inactive)	
CC(C)[C@H](CO)Nc1nc(Nc2cc(N)cc(Cl)c2)c2ncn(C(C)C)c2n1		20 µM (active)
COC(=O)[C@@]1(Cc2ccc(F)cc2)[C@@H]2[C@@H](CC(=O)[C@H]2CC(=O)C(=O)N(C)C)CN1C(=O)c1ccccc1		20 µM (active)
CC(C)(C)NC[C@H](O)COc1cccc2c1CCCC2=O		inactive
Cc1cc(OCC(F)(F)C(F)(F)C(F)(F)C(F)(F)C(F)(F)C(F)F)nc(N)n1		12.6 µM (active)

Structure (SMILES)	activity, negative = inhibition	AC50
CCOC(=O)c1cc2c(C)n(-c3ccc(C)cc3)c(C)c2ccc1=O		14.1 µM (active)
Cn1ccc2cc3c(cc21)CCN3C(=O)Nc1cccnc1		inactive
COC(=O)N[C@H](c1ccccc1)[C@@]1(C)C[C@@H]1[C@@H](C)C(=O)Nc1ccc2ccccc2c1		3.98 µM (active)
Cn1c(=O)c2[nH]c(CCCCc3nc4ccccc4[nH]3)nc2n(C)c1=O	2.16% [at 11.4 µM] (inactive)	
Cc1ccccc1S(=O)(=O)c1c(C)cc(-c2ccccc2)[nH]c1=O		22.4 µM (active)
CCOC(=O)Nc1ccc(C(=O)Oc2ccccc2)c(O)c1		17.8 µM (active)
COc1ccc(NC(=O)N2CC3(CCN(C(=O)c4ccc(OC)cc4)CC3)C2)cc1		inactive
O=P(O)(CCc1ccccc1)C(O)c1ccccc1 (stereo unspecified)		inactive
CN(N=O)c1ccc(/C=C\c2ccnc3ccccc23)cc1	-6.97% [at 11.4 µM] (inactive)	
O=C(c1cc(C(F)(F)F)cc(C(F)(F)F)c1)N1CCC[C@@]2(CCN(Cc3ccncc3)C2)C1		0.0794 µM (active)
COC(=O)[C@@]1(Cc2ccc(F)cc2)[C@H]2c3cc(C(=O)N4CCCC4)n(CCc4ccc(O)c(O)c4)c3C[C@H]2CN1C(=O)c1ccccc1		3.16 µM (active)
c1ccc(CNc2cc(-c3ccoc3)ncn2)cc1	-12.4% [at 2.29 µM] (inactive)	
COc1ccc2c(OC)c3ccoc3nc2c1OC		inactive
CCOC(=O)C1CCCN(C(=O)CSCc2ccccc2)C1 (stereo unspecified)		10 µM (active)
CCCCC(=O)NNC(=S)NC(=O)c1cccc([N+](=O)[O-])c1		10 µM (active)
Cc1nnc(SCC(=O)N2CC(=O)Nc3ccccc32)n1Cc1ccccc1		inactive
CC1CCc2c(C(=O)Nc3nccs3)csc2C1 (stereo unspecified)		3.16 µM (active)
CC(C)NC[C@@H](O)COc1ccc(CCOCC2CC2)cc1		inactive and 631 nM (active)
COC(=O)[C@@]1(Cc2ccccc2)[C@H]2c3cc(C(=O)N4CCCC4)n(Cc4ccc(C)o4)c3C[C@H]2CN1C(=O)c1ccccc1		1 µM (active)
O=C(NCCCN1CCCCCC1)C1CC(=O)N(CCc2ccccc2)C1 (stereo unspecified)		inactive
Cn1c(=S)c2[nH]c(SCCN3C(=O)c4ccccc4C3=O)nc2n(C)c1=O	-3.8% [at 11.4 µM] (inactive)	
Cc1ccc(C)c(S(=O)(=O)NC(C)C(=O)Nc2ccc(-c3nc4ccccc4s3)cc2)c1 (stereo unspecified)		inactive

Structure (SMILES)	activity, negative = inhibition	AC50
CCCNC(=O)OC[C@H]1O[C@@H](CCO/N=C2/[C@H]3O[C@@H]3[C@@H](O)[C@H]3[C@H]2CCn2c(=O)n(-c4ccccc4)c(=O)n23)C=C[C@@H]1Oc1ccc(OC)cc1	-24.3% [at 11.4 µM] (inactive)	
Cc1cc(OC(=O)c2ccc(Cl)cc2)cc(=O)n1C		25.1 µM (active)
O=C(O)c1cc2c(cc1S(=O)(=O)O)[C@H]1[C@@H]([C@H]3[C@H]2[C@@]2(Cl)C(Cl)=C(Cl)[C@]3(Cl)C2(Cl)Cl)[C@]2(Cl)C(Cl)=C(Cl)[C@@]1(Cl)C2(Cl)Cl	-16.9% [at 11.4 µM] (inactive)	
Cc1noc(C)c1C(=O)N1CCC2(CCCN(C(=O)Nc3cccc(F)c3)C2)CC1		inactive
C[C@H]1NC(=O)NC1=O		inactive
CC(C)N1CCC(=NNC(=O)c2ccc(Br)o2)CC1		inactive
Cc1cccc(-n2ncc3c(Nc4c(C)n(C)n(-c5ccccc5)c4=O)ncnc32)c1		inactive
CCCc1ccc(Oc2cc(C)nc(N3CCOCC3)n2)cc1		25.1 µM (active)
O=C(O)COc1c(Cl)cc(Cl)c2cccnc12	15.5% [at 11.4 µM] (inactive)	
COc1ccccc1NC(=O)Nc1nnc(-c2ccco2)s1		inactive
C[C@@]1(C(NC(=O)Cc2ccccc2)c2ccc(-c3ccccc3)cc2)C[C@H]1C1CCCCC1 (stereo partly specified)		inactive
CN1C(=O)CC[C@@H]1c1cccnc1		inactive
Cc1ccc(NC(=O)CCSc2nnc3ccccn23)cc1		inactive
O=C(O)CCC(=O)N1CCC[C@H]1C(=O)O		inactive
COc1c(N2CCN(C(=S)Nc3ccc(F)cc3)C(C)C2)c(F)cc2c(=O)c(C(=O)O)cn(C3CC3)c12 (stereo unspecified)		inactive
C/C(=N\NC(=O)COc1ccc([N+](=O)[O-])cc1)C(C)(C)C		inactive
COc1cccc([C@@H]2Oc3ccc(OC)cc3/C(=N/OC[C@@H](C)[C@H](OCc3ccccc3)C(C)C)[C@@H]2O)c1		3.98 µM (active)
Cc1ccc(C2=C(Cl)C(=O)C(c3ccc(C)cc3)=C(Cl)C2=O)cc1		1.58 µM (active)
O=C(Nc1ccnc(-c2cccnc2)n1)c1cccc(Cl)c1Cl		3.98 µM (active)
CN1CCCC2(CCN(C(=O)c3cc(C(F)(F)F)cc(C(F)(F)F)c3)CC2)C1		inactive
COCC(=O)N1CCC2(CC1)CN(Cc1ccccc1OC)C2		inactive
C[N@+]1(CCC(=O)c2ccccc2)CC[C@H]2CC[C@H](C2)C1	8.55% [at 11.4 µM] (inactive)	

Structure (SMILES)	activity, negative = inhibition	AC50
COC(=O)C(Cc1c[nH]c2ccccc12)NC(=O)C(C)C (stereo unspecified)		inactive
Cc1ccc2c(c1)N(CCC(=O)NCc1cccnc1)C(=O)CO2		14.1 µM (active)
CC(C)(C)n1nc2c(c1NC(=O)c1ccc(S(=O)(=O)N3CCCCC3)cc1)CS(=O)C2 (stereo unspecified)		inactive
COc1ccc(CCN2CC34C=CC(O3)C(C(=O)NCc3ccccc3)C4C2=O)cc1OC (stereo unspecified)		inactive
CN(C)c1ccc(N=Cc2nc(-c3ccccc3)oc2O)cc1		7.08 µM (active)
NC(=O)c1csc(-c2ccc(CO)o2)n1	6.84% [at 11.4 µM] (inactive)	
CC(=O)OC[C@@H]1O[C@H](C/C=N\O[C@@H](C)c2cn([C@H](CO)Cc3ccccc3)nn2)C=C[C@@H]1OC(C)=O	8% [at 11.4 µM] (inactive) and -8.02% [at 11.4 µM] (inactive)	
CCOC(=O)N/N=C1/C[C@@H](O)[C@@H](O)[C@@H]2[C@@H]3C(=O)N(C(C)(C)C)C(=O)[C@H]3CC[C@@H]12	6.14% [at 11.4 µM] (inactive)	
Clc1ccc(/C=N/Nc2nnc(-c3ncc[nH]3)c3ccccc23)cc1		5.01 µM (active)
O=C(Cn1c(-c2cscn2)nc2ccccc21)Nc1cc(F)ccc1F		15.8 µM (active)
CC1(O)c2ccccc2C(=O)N1CCc1ccccc1F (stereo unspecified)		15.8 µM (active)
Cc1sc(NC(=O)c2ccco2)c(C(c2cccnc2)N2CCCC2)c1C (stereo unspecified)		2.51 µM (active)
O=C(c1csnn1)N1CCC2(CC1)CN(c1cccc(-c3ccccc3)c1)C2		inactive
O=C(c1cnc(N2CCN(c3ncccn3)CC2)c2ccccc12)N1CCN(c2ccccn2)CC1		3.55 µM (active)
O=c1c(-c2ccc(Cl)cc2)nc2cnc(N3CCOCC3)nc2n1CCc1ccccc1		inactive
CCN(CC)CCNC(=O)c1cc(Br)c(N)cc1OC	9.64% [at 25.6 µM] (inactive)	
C[C@@H]1/C=C\CC(=O)OC[C@H]2O[C@@H](C=C[C@@H]2O)[C@H](C)/C=C\CC(=O)OC[C@H]2O[C@H]1C=C[C@@H]2O	-9.33% [at 11.4 µM] (inactive)	
CN(C)c1ncnc2ccc(-c3ccccc3C#N)cc12	-7.24% [at 2.29 µM] (inactive)	
O=C(c1cnccn1)N1CCC2(CC1)CN(C(c1ccccc1)c1ccccc1)C2		inactive
Cc1cccc(CCNc2nc3ccccc3n3nnnc23)c1		inactive
